The supplement of paper PMC9262897, “Low-cost anti-mycobacterial drug discovery using engineered E. coli” (Nature Communications, 2022)
Where a name gives a salt, the structure may show the parent alone. ± gives the standard deviation of the averaged measurements.

Key:
Experiment in all cases: growth (OD600 after 10 h); higher = more growth (less inhibition)
[1] = tested on: E. coli TESEC Alr+ wild-type control; details: compound 0.1 mM; raw OD600 reference: median of DMSO wells 0.241, cell-free background 0.041
Experimental: (§1)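 TESEC Mtb Alr E. coli, or the Alr+ wild-type control, in 384-well plates with Prestwick library compounds at 0.1 mM and 1% DMSO, across arabinose induction levels of 1E3 to 1E7 nM. Growth is read as OD600 after 10 h at 37 °C in triplicate biological replicates.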

E. coli TESEC Mtb Alr [2] = details: compound 0.1 mM
Experimental: as §1

E. coli TESEC Mtb Asd = details: compound 0.1 mM
Experimental: (§2)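 TESEC E. coli strains in which the native enzyme is deleted and replaced by arabinose-inducible Mtb Asd, DapB, CysH or TrpD, each grown in its selective medium. Strains were screened against the Prestwick library at 0.1 mM and 1% DMSO in 384-well format at low and high arabinose induction. Growth is read as OD600 after 10 h in triplicate.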

E. coli TESEC Mtb DapB = details: compound 0.1 mM
Experimental: as §2

[3] = tested on: E. coli TESEC Alr+ wild-type control; details: compound 0.1 mM; raw OD600 reference: median of DMSO wells 0.49, cell-free background 0.052
Experimental: (§3)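 TESEC Mtb Alr E. coli (ΔaraC ΔtolC ΔentC Δalr ΔdadX, arabinose-inducible Mtb Alr) or the Alr+ wild-type control strain, grown in defined M9-fructose medium without D-alanine in 96-well plates with Prestwick library compounds at 0.1 mM and 1% DMSO. Low Alr induction is 0.1 µM arabinose and high induction is 10 mM arabinose.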

E. coli TESEC Mtb Alr [4] = details: compound 0.1 mM; remark: listed apart in the source
Experimental: as §3

[5] = arabinose 1000 nM, raw OD600 reference: median of DMSO wells 0.294, cell-free background 0.041
[6] = arabinose 10000 nM, raw OD600 reference: median of DMSO wells 0.264, cell-free background 0.041
[7] = arabinose 100000 nM, raw OD600 reference: median of DMSO wells 0.201, cell-free background 0.041
[8] = arabinose 1000000 nM, raw OD600 reference: median of DMSO wells 0.193, cell-free background 0.041
[9] = arabinose 10000000 nM, raw OD600 reference: median of DMSO wells 0.146, cell-free background 0.041
[10] = arabinose induction (level): High, raw OD600 reference: median of DMSO wells 0.331, cell-free background 0.041
[11] = arabinose induction (level): Low, raw OD600 reference: median of DMSO wells 0.417, cell-free background 0.041
[12] = arabinose induction (level): High, raw OD600 reference: median of DMSO wells […], cell-free background 0.041
[13] = arabinose induction (level): Low, raw OD600 reference: median of DMSO wells 0.227, cell-free background 0.041
[14] = arabinose 100 nM, raw OD600 reference: median of DMSO wells 0.413, cell-free background 0.052
[15] = arabinose 10000000 nM, raw OD600 reference: median of DMSO wells […], cell-free background 0.052

SMILES | growth [1] | growth (E. coli TESEC Mtb Alr [2]; [5]) | growth (E. coli TESEC Mtb Alr [2]; [6]) | growth (E. coli TESEC Mtb Alr [2]; [7]) | growth (E. coli TESEC Mtb Alr [2]; [8]) | growth (E. coli TESEC Mtb Alr [2]; [9]) | growth (E. coli TESEC Mtb Asd; [10]) | growth (E. coli TESEC Mtb Asd; [11]) | growth (E. coli TESEC Mtb DapB; [12]) | growth (E. coli TESEC Mtb DapB; [13]) | growth [3] | growth (E. coli TESEC Mtb Alr [4]; [14]) | growth (E. coli TESEC Mtb Alr [4]; [15])
CN1CCCC(n2nc(Cc3ccc(Cl)cc3)c3ccccc3c2=O)CC1 (stereo not drawn) [Azelastine HCl] | 0.16 ± 0.0036 | 0.19 ± 0.011 | 0.172 ± 0.0055 | 0.193 ± 0.0073 | 0.105 ± 0.0015 | 0.1635 ± 0.00076 | 0.157 ± 0.025 | 0.241 ± 0.056 | 0.169 ± 0.0087 | 0.191 ± 0.011 | 0.472 ± 0.021 | 0.409 ± 0.0069 | 0.312 ± 0.019
COc1cc2nc(N(C)CCCNC(=O)C3CCCO3)nc(N)c2cc1OC (stereo not drawn) [Alfuzosin hydrochloride] | 0.215 ± 0.0062 | 0.286 ± 0.005 | 0.252 ± 0.0042 | 0.192 ± 0.027 | 0.142 ± 0.008 | 0.155 ± 0.011 | 0.24 ± 0.029 | 0.361 ± 0.029 | 0.217 ± 0.007 | 0.229 ± 0.006 | 0.462 ± 0.029 | 0.4 ± 0.013 | 0.318 ± 0.013
CO/N=C(\C(=O)N[C@@H]1C(=O)N2C(C(=O)O)=C(COC(N)=O)CS[C@H]12)c1ccco1 [Cefuroxime sodium salt] | 0.0579 ± 0.0016 | 0.0404 ± 0.0013 | 0.0396 ± 0.00059 | 0.0725 ± 0.0027 | 0.0701 ± 0.0021 | 0.115 ± 0.0014 | 0.213 ± 0.0073 | 0.232 ± 0.0044 | 0.229 ± 0.013 | 0.16 ± 0.009 | 0.0629 ± 0.0034 | 0.04693 ± 0.0004 | 0.169 ± 0.024
CCCCCCCCNC(C)C(O)c1ccc(SC(C)C)cc1 (stereo not drawn) [Suloctidil] | 0.0763 ± 0.037 | 0.0398 ± 0.0011 | 0.0405 ± 0.00085 | 0.0403 ± 0.00044 | 0.0856 ± 0.078 | 0.0896 ± 0.085 | 0.191 ± 0.016 | 0.162 ± 0.074 | 0.153 ± 0.023 | 0.189 ± 0.019 | 0.0529 ± 0.0091 | 0.0587 ± 0.0041 | 0.0516 ± 0.00081
CCCCCN(CCCCC)C(=O)C(CCC(=O)O)NC(=O)c1ccc(Cl)c(Cl)c1 (stereo not drawn) [Lorglumide sodium salt] | 0.152 ± 0.0035 | 0.158 ± 0.01 | 0.114 ± 0.0014 | 0.158 ± 0.0084 | 0.0691 ± 0.00087 | 0.125 ± 0.0012 | 0.194 ± 0.019 | 0.162 ± 0.0069 | 0.153 ± 0.015 | 0.243 ± 0.015 | 0.104 ± 0.002 | 0.302 ± 0.17 | 0.161 ± 0.025
O=c1n(CCCN2CCN(c3cccc(Cl)c3)CC2)nc2ccccn12 [Trazodone hydrochloride] | 0.203 ± 0.0052 | 0.24 ± 0.011 | 0.235 ± 0.0052 | 0.159 ± 0.0089 | 0.105 ± 0.0032 | 0.13 ± 0.0034 | 0.242 ± 0.051 | 0.404 ± 0.099 | 0.189 ± 0.014 | 0.243 ± 0.057 | 0.471 ± 0.043 | 0.406 ± 0.0066 | 0.255 ± 0.028
CC(=O)N(CC(O)CN(C(C)=O)c1c(I)c(C(=O)NCC(O)CO)c(I)c(C(=O)NCC(O)CO)c1I)c1c(I)c(C(=O)NCC(O)CO)c(I)c(C(=O)NCC(O)CO)c1I (stereo not drawn) [Iodixanol] | 0.235 ± 0.0081 | 0.303 ± 0.015 | 0.26 ± 0.0054 | 0.182 ± 0.022 | 0.177 ± 0.0052 | 0.1415 ± 0.00091 | 0.358 ± 0.082 | 0.421 ± 0.015 | 0.206 ± 0.0036 | 0.215 ± 0.043 | 0.537 ± 0.093 | 0.406 ± 0.013 | 0.334 ± 0.0038
CC(C)(C)NC[C@H](O)COc1cccc2c1CCCC2=O [(-) -Levobunolol hydrochloride] | 0.227 ± 0.022 | 0.295 ± 0.0092 | 0.253 ± 0.0095 | 0.189 ± 0.0065 | 0.1733 ± 0.0014 | 0.141 ± 0.0056 | 0.401 ± 0.085 | 0.428 ± 0.059 | 0.203 ± 0.0036 | 0.221 ± 0.019 | 0.613 ± 0.048 | 0.403 ± 0.013 | 0.334 ± 0.0023
CN1CCC(=C2c3ccccc3CC(=O)c3sccc32)CC1 [Ketotifen fumarate] | 0.196 ± 0.0062 | 0.254 ± 0.0091 | 0.246 ± 0.01 | 0.206 ± 0.032 | 0.131 ± 0.0024 | 0.143 ± 0.0042 | 0.198 ± 0.036 | 0.39 ± 0.042 | 0.239 ± 0.043 | 0.217 ± 0.02 | 0.54 ± 0.048 | 0.405 ± 0.0086 | 0.303 ± 0.017
Cn1c(NCCN(CCO)CCCc2ccc([N+](=O)[O-])cc2)cc(=O)n(C)c1=O [Nifekalant] | 0.241 ± 0.011 | 0.301 ± 0.0034 | 0.248 ± 0.003 | 0.168 ± 0.0095 | 0.144 ± 0.0052 | 0.145 ± 0.002 | 0.179 ± 0.017 | 0.428 ± 0.057 | 0.2 ± 0.033 | 0.258 ± 0.013 | 0.534 ± 0.067 | 0.4 ± 0.015 | 0.298 ± 0.02
O=c1cc(-c2ccc(O)c(O)c2)oc2cc(O)cc(O)c12 [Luteolin] | 0.05467 ± 0.00021 | 0.0562 ± 0.0013 | 0.05 ± 0.0007 | 0.05233 ± 0.00025 | 0.0567 ± 0.0052 | 0.0518 ± 0.0022 | 0.0806 ± 0.023 | 0.063 ± 0.0053 | 0.0614 ± 0.0012 | 0.0607 ± 0.002 | 0.174 ± 0.18 | 0.152 ± 0.019 | 0.0574 ± 0.0016
CN1C(C)(C)CCCC1(C)C [Pempidine tartrate] | 0.245 ± 0.0082 | 0.307 ± 0.017 | 0.284 ± 0.0059 | 0.183 ± 0.026 | 0.196 ± 0.0024 | 0.143 ± 0.011 | 0.343 ± 0.023 | 0.434 ± 0.024 | 0.203 ± 0.024 | 0.239 ± 0.043 | 0.572 ± 0.089 | 0.4074 ± 0.0021 | 0.335 ± 0.011
CC(C)(C)c1ccc(C(O)CCCN2CCC(C(O)(c3ccccc3)c3ccccc3)CC2)cc1 (stereo not drawn) [Terfenadine] | 0.205 ± 0.0036 | 0.207 ± 0.14 | 0.296 ± 0.0092 | 0.181 ± 0.0044 | 0.136 ± 0.072 | 0.158 ± 0.0023 | 0.265 ± 0.054 | 0.421 ± 0.013 | 0.199 ± 0.013 | 0.239 ± 0.014 | 0.0576 ± 0.0093 | 0.0737 ± 0.031 | 0.0518 ± 0.00085
O=C(O)c1ccccc1OP(=O)(O)O [Fosfosal] | 0.242 ± 0.0067 | 0.292 ± 0.017 | 0.266 ± 0.0057 | 0.192 ± 0.026 | 0.198 ± 0.0055 | 0.137 ± 0.0018 | 0.349 ± 0.051 | 0.424 ± 0.097 | 0.21 ± 0.017 | 0.239 ± 0.0092 | 0.561 ± 0.049 | 0.405 ± 0.01 | 0.366 ± 0.0071
CC(NCCC(c1ccccc1)c1ccccc1)c1ccccc1 (stereo not drawn) [Fendiline hydrochloride] | 0.03973 ± 0.00035 | 0.0413 ± 0.0034 | 0.03877 ± 0.00012 | 0.0416 ± 0.0018 | 0.0386 ± 0.00049 | 0.04153 ± 0.00035 | 0.0469 ± 0.0006 | 0.04653 ± 0.00025 | 0.0461 ± 0.00056 | 0.0491 ± 0.0046 | 0.0558 ± 0.011 | 0.4097 ± 0.0034 | 0.0578 ± 0.0028
CCCCNc1c(C(=O)OCC)c(C)nc2c1cnn2CC [Tracazolate hydrochloride] | 0.15 ± 0.017 | 0.203 ± 0.049 | 0.13 ± 0.037 | 0.197 ± 0.051 | 0.077 ± 0.031 | 0.168 ± 0.031 | 0.165 ± 0.017 | 0.179 ± 0.014 | 0.156 ± 0.0092 | 0.194 ± 0.0047 | 0.335 ± 0.024 | 0.366 ± 0.0077 | 0.186 ± 0.042
